The nature of test [1]: NS1 protein of Zika virus - qHTS assay to identify small molecule inhibitors in human HEK 293 cells (AID 1347053). Note: series mostly up to about 46 µM; nearly all actives have a fitted effect of over 55% in size. In a few lines:
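HEK 293 cells pretreated with compound for 1 h, then infected with ZIKV MR766 (MOI 0.5) for 24 h at 37 C. NS1 detected by TR-FRET with two anti-NS1 antibodies; normalized to uninfected (0%) and infected (100%) wells.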
Background: qHTS replaces the single test concentration by a dilution series.

Test [2] can be described thus: qHTS of pediatric cancer cell lines to identify multiple opportunities for drug repurposing: Primary screen for TC32 cells (AID 1347089). Note: nearly all actives have a fitted effect of over 60% in size. Note: potency is the fitted concentration of half-maximal effect. In a few lines:
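Measured quantity: luminescence from CellTiter-Glo, reflecting metabolically active TC32 cells following 48 h of compound. Curves came straight from multi-point titrations, with 8 or 11 points in primary and 11 in confirmatory screening.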

The nature of test [3]: qHTS of pediatric cancer cell lines to identify multiple opportunities for drug repurposing: Primary screen for DAOY cells (AID 1347090). Note: nearly all actives have a fitted effect of over 55% in size. Note: potency is the fitted concentration of half-maximal effect. The method, boiled down: (§1)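 Cell viability, CellTiter-Glo luminescence; 500-1,000 cells/well, 8- or 11-point titration, 48 h compound exposure at 37 degrees C, 5% CO2. Controls: DMSO neutral, bortezomib 2.3 µM final as positive.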
The target in test [4] is Atrial natriuretic peptide receptor 1 (Homo sapiens) (UniProt P16066). Briefly: Natriuretic polypeptide receptor (hNpr1) antagonism - Pilot screen (AID 1347049; calls by dose curve;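 note: agonist-evoked cGMP luminescence read 20 min after hNppA addition; series mostly up to about 58 µM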). The method, boiled down: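 Readout is cGMP-driven firefly luciferase luminescence in HEK293 cells carrying hNpr1 and a PDE5-domain GloSensor, read before and 20 min after 0.1 nM hNppA stimulation. Cells had 2% substrate reagent for 2 h and test compound for 30 min.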
Atrial natriuretic peptide receptor 1 (Homo sapiens), sequence (P16066 whole entry, looked up): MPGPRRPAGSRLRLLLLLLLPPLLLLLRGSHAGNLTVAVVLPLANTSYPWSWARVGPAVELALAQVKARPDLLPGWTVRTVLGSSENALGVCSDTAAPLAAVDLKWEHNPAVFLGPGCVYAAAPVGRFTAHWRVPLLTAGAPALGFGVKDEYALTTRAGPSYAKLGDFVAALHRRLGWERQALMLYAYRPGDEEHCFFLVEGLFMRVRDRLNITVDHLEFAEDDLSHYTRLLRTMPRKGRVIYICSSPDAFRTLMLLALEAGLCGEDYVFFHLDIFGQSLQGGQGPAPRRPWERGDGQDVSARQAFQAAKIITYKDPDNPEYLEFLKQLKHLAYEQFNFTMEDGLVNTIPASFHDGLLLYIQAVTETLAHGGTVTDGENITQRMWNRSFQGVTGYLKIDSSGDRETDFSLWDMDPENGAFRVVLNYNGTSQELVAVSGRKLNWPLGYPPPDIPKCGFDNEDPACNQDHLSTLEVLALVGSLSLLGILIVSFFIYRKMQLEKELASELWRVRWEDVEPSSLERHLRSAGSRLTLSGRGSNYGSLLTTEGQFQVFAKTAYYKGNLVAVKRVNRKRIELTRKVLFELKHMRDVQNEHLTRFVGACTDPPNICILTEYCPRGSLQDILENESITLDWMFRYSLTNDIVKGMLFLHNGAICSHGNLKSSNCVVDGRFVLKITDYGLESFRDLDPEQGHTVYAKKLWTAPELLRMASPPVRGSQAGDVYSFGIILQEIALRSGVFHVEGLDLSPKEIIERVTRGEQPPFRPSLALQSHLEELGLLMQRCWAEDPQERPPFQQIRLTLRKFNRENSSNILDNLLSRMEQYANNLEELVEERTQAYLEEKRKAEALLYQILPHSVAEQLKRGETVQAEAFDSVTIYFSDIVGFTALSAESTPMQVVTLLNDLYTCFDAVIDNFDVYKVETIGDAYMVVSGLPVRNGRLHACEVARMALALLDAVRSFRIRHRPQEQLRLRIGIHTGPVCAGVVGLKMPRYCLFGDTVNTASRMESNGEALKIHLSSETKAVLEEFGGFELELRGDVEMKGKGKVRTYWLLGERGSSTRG

The target of test [5] is Atrial natriuretic peptide receptor 2 (Homo sapiens) (UniProt P20594). Briefly: Natriuretic polypeptide receptor (hNpr2) antagonism - Pilot subtype selectivity assay (AID 1347050; calls by dose curve). In a few lines: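 Pilot selectivity screen against hNpr2: HEK293 cGMP-sensor cells are treated with LOPAC1280 compounds, then with hNppC peptide at 1 nM final. The cGMP-driven luminescence change over 20 min at room temperature is the read-out.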
Atrial natriuretic peptide receptor 2 (Homo sapiens), sequence (P20594 whole entry, looked up): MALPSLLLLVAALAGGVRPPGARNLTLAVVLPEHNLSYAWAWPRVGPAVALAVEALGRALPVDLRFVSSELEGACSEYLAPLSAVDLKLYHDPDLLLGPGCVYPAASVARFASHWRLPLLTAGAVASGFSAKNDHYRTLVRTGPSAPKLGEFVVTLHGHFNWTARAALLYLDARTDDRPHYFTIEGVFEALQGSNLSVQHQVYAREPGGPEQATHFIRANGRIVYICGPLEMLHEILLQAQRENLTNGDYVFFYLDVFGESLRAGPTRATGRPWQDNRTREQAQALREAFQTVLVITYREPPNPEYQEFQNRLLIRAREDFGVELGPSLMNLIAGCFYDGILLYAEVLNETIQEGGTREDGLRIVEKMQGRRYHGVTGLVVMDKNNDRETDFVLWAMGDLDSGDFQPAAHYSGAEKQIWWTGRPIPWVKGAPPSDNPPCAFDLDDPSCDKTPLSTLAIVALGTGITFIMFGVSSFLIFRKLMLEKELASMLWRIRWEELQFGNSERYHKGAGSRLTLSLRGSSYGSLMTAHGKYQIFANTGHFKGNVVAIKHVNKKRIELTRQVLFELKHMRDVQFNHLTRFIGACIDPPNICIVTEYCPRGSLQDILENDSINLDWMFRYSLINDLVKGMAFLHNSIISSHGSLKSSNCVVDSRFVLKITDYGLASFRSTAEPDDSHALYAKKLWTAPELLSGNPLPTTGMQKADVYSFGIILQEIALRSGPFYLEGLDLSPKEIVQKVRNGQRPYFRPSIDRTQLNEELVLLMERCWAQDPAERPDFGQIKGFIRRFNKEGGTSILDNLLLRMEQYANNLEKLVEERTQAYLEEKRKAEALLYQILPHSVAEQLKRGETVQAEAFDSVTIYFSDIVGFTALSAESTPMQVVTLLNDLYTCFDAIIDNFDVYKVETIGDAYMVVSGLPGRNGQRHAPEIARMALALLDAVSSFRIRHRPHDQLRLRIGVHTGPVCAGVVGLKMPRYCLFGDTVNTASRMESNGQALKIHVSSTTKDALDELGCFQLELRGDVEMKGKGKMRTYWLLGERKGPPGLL

The target in test [6] is T1, Tyrosine-protein phosphatase non-receptor type substrate 1 (Homo sapiens) + Leukocyte surface antigen CD47 (Homo sapiens) (UniProt P78324+Q08722). Briefly: CD47-SIRPalpha protein protein interaction - HTRF assay qHTS validation (AID 1347058; active = well fitted curve in the direction sought with a large enough effect in the signal ratio, not every such curve was filed as active; the % refers to the signal ratio;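 note: recombinant soluble extracellular CD47 with His tag and biotinylated SIRPalpha domains; series mostly up to about 38 µM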). In a few lines:
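TR-FRET read (Ch1/Ch2 ratio) of soluble extracellular CD47 and Avi-biotinylated SIRPalpha domains in PBS pH 7.4 with 0.05% IGEPAL; 7-point compound titration. Sequential 30 min room-temperature steps; non-biotinylated SIRPalpha as control inhibitor.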
In general terms: In TR-FRET formats the signal depends on donor and acceptor labels being close together.

Test [7] has as its target T1, Tyrosine-protein phosphatase non-receptor type substrate 1 (Homo sapiens) + Leukocyte surface antigen CD47 (Homo sapiens). Briefly: CD47-SIRPalpha protein protein interaction - Alpha assay qHTS validation (AID 1347059).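 Note: bead proximity luminescence from CD47 binding SIRPalpha after compound preincubation with SIRPalpha.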 The method, boiled down:
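Binding is measured by AlphaScreen proximity: Ni-NTA acceptor beads capture His-CD47, streptavidin donor beads capture biotin-SIRPalpha. Each of three additions (SIRPalpha with compound, CD47, beads) incubates 30 min at room temperature protected from light.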

Test [8] concerns the target Parathyroid hormone/parathyroid hormone-related peptide receptor (Homo sapiens) (UniProt Q03431). Briefly: qHTS for PTHR1 Agonists: Optimization Screen against the NCGC LOPAC library (AID 1347079).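 Note: GloSensor cAMP luminescence in HEK-293 GP2 cells expressing human PTHR1 with IBMX.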 In a few lines: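 Compounds were tested across a qHTS titration. PTHR1-expressing GP2 cells report cAMP rises via GloSensor luminescence after 1 hr compound exposure at 37C with IBMX present.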

Test [9] in a line: qHTS of pediatric cancer cell lines to identify multiple opportunities for drug repurposing: Primary screen for SJ-GBM2 cells (AID 1347091). The method, boiled down:
as §1

The nature of test [10]: qHTS of pediatric cancer cell lines to identify multiple opportunities for drug repurposing: Primary screen for A673 cells (AID 1347092). Note: nearly all actives have a fitted effect of over 45% in size. In a few lines:
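Cells are plated, rested 5 h, dosed by pintool, incubated 48 h, then lysed with CellTiter-Glo and read by luminescence. DMSO is the neutral control; bortezomib at 2.3 uM final is the positive control.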

The structures appear in SMILES notation. Records with an inconclusive call do not appear. The source made the active and inactive calls. Unless noted, calls come from the whole dose curve; as a rule, active = well fitted curve in the direction sought with a large enough effect; inconclusive = small, poorly fitted or top-dose-only effect, or another doubt; inactive = no such curve, though single readings can be large; an effect the other way counts as inactive or inconclusive.

T1 sequence (P78324 whole entry, looked up, the tested form may be a part): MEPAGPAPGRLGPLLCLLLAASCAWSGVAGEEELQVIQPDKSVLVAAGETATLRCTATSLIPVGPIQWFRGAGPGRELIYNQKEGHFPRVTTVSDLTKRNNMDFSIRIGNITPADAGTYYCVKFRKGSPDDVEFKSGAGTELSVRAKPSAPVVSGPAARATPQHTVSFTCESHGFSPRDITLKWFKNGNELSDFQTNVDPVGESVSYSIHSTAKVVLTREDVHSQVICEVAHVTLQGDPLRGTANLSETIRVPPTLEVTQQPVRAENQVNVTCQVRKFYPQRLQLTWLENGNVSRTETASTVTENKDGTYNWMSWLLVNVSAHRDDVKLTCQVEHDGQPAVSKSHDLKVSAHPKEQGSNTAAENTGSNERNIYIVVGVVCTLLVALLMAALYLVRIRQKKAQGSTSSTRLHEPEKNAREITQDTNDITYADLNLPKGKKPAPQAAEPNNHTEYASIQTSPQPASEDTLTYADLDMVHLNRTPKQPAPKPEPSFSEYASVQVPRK
T1 sequence (Q08722 whole entry, looked up, the tested form may be a part): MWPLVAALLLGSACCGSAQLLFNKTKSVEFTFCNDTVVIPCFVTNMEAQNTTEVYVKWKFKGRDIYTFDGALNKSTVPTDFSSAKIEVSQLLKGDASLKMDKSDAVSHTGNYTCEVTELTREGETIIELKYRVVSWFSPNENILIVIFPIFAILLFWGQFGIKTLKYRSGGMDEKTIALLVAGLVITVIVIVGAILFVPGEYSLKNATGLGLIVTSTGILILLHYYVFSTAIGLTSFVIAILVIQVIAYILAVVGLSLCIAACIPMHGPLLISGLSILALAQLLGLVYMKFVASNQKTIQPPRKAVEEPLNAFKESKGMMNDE
Parathyroid hormone/parathyroid hormone-related peptide receptor (Homo sapiens), sequence (Q03431 whole entry, looked up): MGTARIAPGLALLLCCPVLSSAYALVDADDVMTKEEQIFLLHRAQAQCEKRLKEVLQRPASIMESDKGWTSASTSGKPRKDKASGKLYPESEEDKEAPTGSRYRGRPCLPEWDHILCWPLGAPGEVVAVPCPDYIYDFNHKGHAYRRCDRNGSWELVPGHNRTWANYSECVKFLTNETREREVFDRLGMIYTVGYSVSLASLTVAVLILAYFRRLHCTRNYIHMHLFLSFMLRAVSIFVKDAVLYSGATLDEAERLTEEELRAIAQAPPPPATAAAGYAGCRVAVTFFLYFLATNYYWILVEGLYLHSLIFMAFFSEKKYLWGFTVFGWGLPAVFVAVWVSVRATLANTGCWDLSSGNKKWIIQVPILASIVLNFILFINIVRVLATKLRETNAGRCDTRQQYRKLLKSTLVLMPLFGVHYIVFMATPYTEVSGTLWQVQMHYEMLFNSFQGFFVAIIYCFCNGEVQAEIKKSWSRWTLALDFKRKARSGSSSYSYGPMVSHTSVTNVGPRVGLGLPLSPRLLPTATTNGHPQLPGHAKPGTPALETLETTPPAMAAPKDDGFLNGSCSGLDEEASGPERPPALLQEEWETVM

Take `COc1c(C)c2c(c(O)c1C/C=C(\C)CCC(=O)OCCN1CCOCC1)C(=O)OC2`: the Potency result in [1] was “inactive”. Further, the Potency in [2] is 745 nM (active).

With `Cc1cccc(N(C)C(=S)Oc2ccc3c(c2)C2CCC3C2)c1` (stereo not drawn), the Potency entry in test [1] and in [2] was “inactive” in each case. Also, the Potency in test [3] was 26.6 µM (active).

For the molecule `NC(N)=NCCCCN=C(N)N`, the Potency entry in [4], in test [5], in [1] and in test [7] was “inactive” in each case. Also, the outcome in [6] and in [8] was inactive.

For the molecule `O=C(NO)c1ccccc1`, the Potency entry in test [1] and in [2] was “inactive” each time.

On to `CCN(CC)CCNC(=O)c1ccc(NS(C)(=O)=O)cc1`, for which the Potency result in test [4], in test [1] and in [7] was “inactive” in each case. For the same molecule, the outcome in test [6] and in test [8] was inactive.

Turning to `Nc1ccc([N+](=O)[O-])c(C(F)(F)F)c1`, the Potency entry in test [1], in test [2], in test [3] and in test [9] was “inactive” in each case.

On to `Cc1cccc(C)c1NC(=O)c1ccc(N)cc1`, for which the Potency result in test [1], in test [2], in [3] and in [9] was “inactive” each time.

In the case of `C[C@H](N)C(=O)N[C@@H](C)C(=O)NC1[C@H]2CN(c3nc4c(cc3F)c(=O)c(C(=O)O)cn4-c3ccc(F)cc3F)C[C@@H]12` (stereo partly drawn), the Potency result in [1], in [2], in [3] and in [9] was “inactive” throughout.

Regarding `CC(C)OC(=O)c1cc2c(OCC(O)CNC(C)(C)C)cccc2[nH]1` (stereo not drawn), the Potency entry in [1], in [2], in test [3] and in [9] was “inactive” each time.

For the molecule `COC(=O)/C=C\C(=O)OC`, the Potency result in [1], in [2], in test [3] and in [9] was “inactive” throughout.

For `CC[N+](CC)(CC)CCOC(=O)C(C1CCCC1)C1CCCC1`, the Potency entry in test [1], in test [2], in [3] and in test [9] was “inactive” in each case.

Regarding `CCOc1ccc(NS(=O)(=O)c2ccc(N)cc2)nn1`, the Potency result in test [1], in test [2], in test [3] and in test [9] was “inactive” each time.

Take `C#Cc1ccc(-c2ccccc2F)cc1`: the Potency result in test [1], in [2], in test [3] and in test [9] was “inactive” throughout.

On to `CCCC(=O)O[C@]1(C(=O)CC)CC[C@H]2[C@@H]3CCC4=CC(=O)CC[C@]4(C)[C@H]3[C@@H](O)C[C@@]21C`, for which the Potency result in [1], in [2], in test [3] and in test [9] was “inactive” in each case.

Regarding `Cc1oc(=O)oc1COC(=O)[C@@H]1N2C(=O)[C@@H](NC(=O)[C@H](N)c3ccccc3)[C@H]2SC1(C)C`, the Potency entry in [1], in test [2], in test [3] and in test [9] was “inactive” throughout.

For `CCCCCC[C@@H](CCC)C(=O)O`, the Potency result in test [1], in [2], in [3] and in test [9] was “inactive” each time.

Consider `CC(=O)[C@H]1CC[C@H]2[C@@H]3C=CC4=CC(=O)CC[C@@]4(C)[C@@H]3CC[C@]12C`, for which the Potency result in [1], in [2], in test [3] and in test [9] was “inactive” in each case.

Regarding `CCCCCCCC(=O)[O-].CCCCCCCC(=O)[O-].[Zn+2]`, the Potency entry in test [1], in [2], in test [3], in test [9] and in test [10] was “inactive” in each case.

For the molecule `CC(CCc1ccc2c(c1)OCO2)NN` (stereo not drawn), the Potency result in [1], in [2], in test [3] and in test [9] was “inactive” throughout.

`CNC(=O)c1c(I)c(NC(C)=O)c(I)c(C(=O)O)c1I`: the Potency result in [1], in [2], in [3] and in test [9] was “inactive” throughout.

For `CC(=O)OC/C=C(C)/C=C/C=C(C)/C=C/C1=C(C)CCCC1(C)C`, the Potency entry in [1], in test [2], in test [3] and in test [9] was “inactive” each time.

Take `CC(C)C[C@@H]1[C@H](c2ccccc2)OC(=O)N1CCCN1CCCCCC1`: the Potency result in test [1], in test [2], in test [3] and in [9] was “inactive” each time.

On to `CC(C)(C)c1cc(C=O)cc(C(C)(C)C)c1O`, for which the Potency result in [1], in test [2], in [3] and in test [9] was “inactive” each time.

As for `CC(=O)O[C@@H]1CC2C3CCc4cc(OC(=O)c5ccccc5)ccc4C3CCC2(C)[C@H]1OC(C)=O` (stereo partly drawn), the Potency entry in test [1], in test [2], in test [3] and in [9] was “inactive” each time.

With `CN1C(=O)c2ccccc2C1=O`, the Potency result in test [1], in test [2], in test [3] and in [9] was “inactive” throughout.

As for `CCOC(=O)[C@H](CCc1ccccc1)N[C@@H](C)C(=O)N(CC(=O)O)C1Cc2ccccc2C1`, the Potency result in test [1], in test [2], in [3] and in test [9] was “inactive” throughout.

As for `CCOC(=O)C(=O)CCCCCCl`, the Potency result in test [1], in test [2], in test [3] and in [9] was “inactive” throughout.

As to `COC(=O)/C=C(/C)N`, the Potency result in test [1], in test [2], in [3] and in test [9] was “inactive” each time.

`O=[N+]([O-])c1cncn1CCN1CCOCC1`: the Potency entry in test [1], in test [2], in test [3] and in test [9] was “inactive” in each case.

Regarding `CO/N=C(/C(=O)N[C@@H]1C(=O)N2C(C(=O)[O-])=C(C[n+]3ccn4ncccc43)CS[C@H]12)c1nsc(N)n1`, the Potency entry in test [1], in test [2], in test [3] and in test [9] was “inactive” throughout.

`CCCOc1ccc2c(c1)CC[C@@H]1[C@@H]2CC[C@]2(C)C(OC)CC[C@@H]12` (stereo partly drawn): the Potency entry in [1], in test [2], in [3] and in test [9] was “inactive” in each case.

With `CN1[C@@H]2CC[C@H]1CC(NC(=O)n1c(=O)[nH]c3ccccc31)C2` (stereo partly drawn), the Potency entry in test [1], in test [2], in test [3] and in test [9] was “inactive” throughout.

For the molecule `Clc1ccc2c(c1)Nc1ccccc1S2`, the Potency result in test [1], in test [2], in test [3] and in test [9] was “inactive” each time.

For the molecule `COc1cc(C(=O)OC(COCCC(C)C)CN2CCOCC2)cc(OC)c1OC` (stereo not drawn), the Potency result in [1], in [2], in test [3] and in [9] was “inactive” each time.

With `C/C(=C(/OCCOc1ccc(Cl)cc1)c1ccc(Cl)cc1Cl)n1ccnc1`, the Potency entry in test [1], in test [2], in test [3] and in test [9] was “inactive” in each case.

In the case of `CCOC(=O)c1cc(=O)c2c(OCC(COc3cccc4oc(C(=O)OCC)cc(=O)c34)OC(=O)[C@@H](N)CCCCN)cccc2o1`, the Potency entry in test [1], in test [2], in [3] and in [9] was “inactive” in each case.

The record behind these values is PubChem BioAssay (NCATS).
